Compound activity: PubChem BioAssay, several laboratories
Cardio protect = cardioprotection against H2O2-induced cell death, primary screen, uHTS, H9c2 cells, ATPLite luminescence. H9c2 cardiomyocytes, H2O2 injury protection, 2 h. protection from H2O2 cell death, % at 20 µM. 0.63% of 360,000 active. AID 588492, 2011;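 active means compounds giving at least 50% protection of heart cells from peroxide-induced death in the single-dose screen, raw or plate-pattern-corrected value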;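 further: 0% = DMSO wells with peroxide and 100% = DMSO wells without peroxide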
PHOSPHO1 inh = PubChem AID 1565 | Phosphoethanolamine/phosphocholine phosphatase (Homo sapiens), Q8TCT1 | recombinant PHOSPHO1, absorbance phosphatase assay | inhibition, % at 13.3 µM | 1.1% of 290,000 active; in the data active means inhibition above about 60%
Efflux pump mplx = inhibitors of Candida efflux pumps in yeast, primary screen, S. cerevisiae, Nile Red, multiplex; S. cerevisiae Candida pump triplex; inhibition, % at 10 µM; 0.44% of 330,000 active;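 active means plate passing quality check with inhibition over a set limit, or well fluorescence over plate mean plus 4 SD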;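 further: Nile Red retained in pooled yeast measured as flow cytometry median fluorescence; 0% = buffer negative control and 100% = Enniatin B positive control; higher means more Nile Red kept so more efflux inhibition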
KCC2 mod = KCC2 cotransporter modulators, thallium flux, primary screen, cell-based, HEK293 KCC2, FluoZin-2 fluorescence, MLSMR; KCC2 cells, thallium flux FluoZin-2 fluorescence; 2.2% of 190,000 active; B-score of Tl+ flux slope (higher = more flux/activation; lower = inhibition) at 10 µM; Solute carrier family 12 member 5 (Homo sapiens), Q9H2X9;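 active means thallium flux slope and its plate-corrected score both differing from the plate sample mean at a set confidence after two filtering rounds, in either direction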;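 further: slope of fluorescence scaled to starting intensity during 10 to 20 s after thallium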
Target sequence (Q9H2X9 whole entry, looked up): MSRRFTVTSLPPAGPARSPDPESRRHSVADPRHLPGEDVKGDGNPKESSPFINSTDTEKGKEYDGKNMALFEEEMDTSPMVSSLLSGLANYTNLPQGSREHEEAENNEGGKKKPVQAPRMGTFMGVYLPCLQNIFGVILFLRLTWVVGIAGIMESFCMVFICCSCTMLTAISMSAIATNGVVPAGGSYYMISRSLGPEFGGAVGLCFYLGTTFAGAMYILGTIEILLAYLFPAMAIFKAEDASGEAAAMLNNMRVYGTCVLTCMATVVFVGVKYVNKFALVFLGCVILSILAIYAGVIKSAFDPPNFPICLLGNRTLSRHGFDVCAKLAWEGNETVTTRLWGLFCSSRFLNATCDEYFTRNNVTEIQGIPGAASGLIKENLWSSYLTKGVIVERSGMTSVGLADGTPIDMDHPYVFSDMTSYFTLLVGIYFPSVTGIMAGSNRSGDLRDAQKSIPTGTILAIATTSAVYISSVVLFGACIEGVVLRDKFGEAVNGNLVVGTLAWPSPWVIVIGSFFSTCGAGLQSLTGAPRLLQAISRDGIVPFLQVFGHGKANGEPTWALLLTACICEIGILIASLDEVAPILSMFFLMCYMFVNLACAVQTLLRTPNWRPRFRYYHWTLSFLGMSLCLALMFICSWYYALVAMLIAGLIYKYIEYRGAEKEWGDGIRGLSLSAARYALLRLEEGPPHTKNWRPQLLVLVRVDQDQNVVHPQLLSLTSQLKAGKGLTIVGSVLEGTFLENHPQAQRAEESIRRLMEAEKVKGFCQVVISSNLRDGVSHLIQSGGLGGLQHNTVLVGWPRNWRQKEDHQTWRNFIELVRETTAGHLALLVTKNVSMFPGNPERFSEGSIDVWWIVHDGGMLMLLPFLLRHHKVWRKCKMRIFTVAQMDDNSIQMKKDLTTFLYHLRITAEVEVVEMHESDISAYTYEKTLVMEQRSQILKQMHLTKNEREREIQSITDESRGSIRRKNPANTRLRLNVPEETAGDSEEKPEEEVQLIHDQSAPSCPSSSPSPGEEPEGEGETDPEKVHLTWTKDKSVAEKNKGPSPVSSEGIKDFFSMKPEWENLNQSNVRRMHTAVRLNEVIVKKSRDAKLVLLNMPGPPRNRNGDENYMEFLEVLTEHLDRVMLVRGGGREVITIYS
Calb FLC = C. albicans growth inhibition with fluconazole, primary screen, CaCi-2 strain, Alamar Blue fluorescence | C. albicans CaCi-2 (fluconazole-resistant clinical isolate) + fluconazole, 48 h | growth inhibition, % (concentration not given with the values) | 0.57% of 300,000 active | AID 1979, 2009;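 active means growth inhibition above about 58% in most replicates, limit read from the data, passing the limit was not always enough; inconclusive means exactly half the replicates above a set limit; inactive means most replicates below a set limit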;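 further: all wells also contain fluconazole at 8 µg/ml as a sub-toxic cotreatment; 0% = median of DMSO wells and 100% = median of geldanamycin control wells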
Starred values were filed as active, the others as inactive; ? = inconclusive; / = no result given. Compounds with a hit are over-represented: about 3.3% of the library has one in this group of screens.

SMILES | Cardio protect | PHOSPHO1 inh | Efflux pump mplx | KCC2 mod | Calb FLC
CCOc1ccccc1NC(=O)COC(=O)CC(C)(C)CC1=NS(=O)(=O)c2ccccc2N1 | -6 | 24 | 0 | / | -15
NC(=O)c1c(NC(=O)c2ccco2)sc2c1CCC2 | -3 | 33 | 0 | -0.97 | 92*
CCOC(=O)c1sc2cc([N+](=O)[O-])cc(SCC(=O)OC)c2c1N | 4 | 99* | 0 | 0.13 | 17
CC1CCC(NC(=O)Cn2c(=O)[nH]c3ccsc3c2=O)CC1 (configuration not stated) | 0 | 16 | 0 | 1.8 | 7
O=S(=O)(c1ccc(Cl)cc1)N1CCN(Cc2ccncc2)CC1 | 2 | -2 | 0 | / | -1
C(=N\Nc1nc2ccccc2[nH]1)/c1cccc2nccnc12 | 51* | 18 | 0 | 0.25 | 2
O=C(NNS(=O)(=O)c1ccccc1)c1cccc([N+](=O)[O-])c1 | 16 | -1 | 0 | / | 4
CCN(CC)c1ccc(N=Cc2ccc([N+](=O)[O-])o2)cc1 | -14 | 7 | 1 | -1.1 | 91*
CC(C)C[C@@H](CN)NC(=O)c1nc[nH]c1C(=O)N[C@@H](CC(C)C)C(=O)CNC[C@H](C)NC(=O)c1nc[nH]c1C(=O)N[C@@H](CC(C)C)C(=O)O | 5 | / | / | / | /
COc1ccc([C@H]2CC(=O)C=C(c3ccc4c(c3)OCCO4)C2)cc1 | -6 | / | 0 | / | /
COc1ccccc1C(=O)NNC(=S)NC(=O)c1ccco1 | 48 | -12 | 0 | 16* | 7
Cc1nc2ccccc2c(=O)n1CCc1ccccc1 | 2 | / | 0 | / | -13
Cc1cc(=O)oc2cc(OCC(=O)NC3CCCC3)ccc12 | 0 | 34 | 0 | / | 37
O=C(Nc1ccccc1Oc1cccnc1)C1CCCN(C/C=C/c2ccccc2)C1 (configuration not stated) | 5 | 42 | 0 | / | -10
C/C(=N\Nc1ccc([N+](=O)[O-])cc1[N+](=O)[O-])c1cccnc1 | -1 | 2 | 0 | / | -25
CN(C)c1ccc(-c2ccnc3c2CC(C)(C(=O)NCCc2ccccc2)O3)cc1 (configuration not stated) | 0 | / | / | / | /
COc1cc(CN2CCC(n3nccc3NC(=O)C3CCOC3)CC2)ccc1F (configuration not stated) | -3 | 19 | 0 | / | 3
CCOC(=O)c1c(NC(=S)NCC2CCCO2)sc(C)c1C (configuration not stated) | 0 | 36 | 0 | 25* | 85*
COc1ccc(/C=C/c2ccc3cccc(O)c3n2)cc1Br | 62* | 18 | 0 | / | 1
CC1CCCCC1NC(=O)C1CCC(CNS(=O)(=O)c2ccc3c(c2)C(C)(C)C(=O)N3C)CC1 (configuration not stated) | 1 | / | / | / | /
COc1ccccc1Nc1nnc(SCc2nnc(-c3cc(OC)c(OC)c(OC)c3)o2)s1 | 21 | -9 | 0 | -1.8 | -2
CNC(=O)CSc1nc2cc(S(=O)(=O)Nc3ccccc3OC)ccc2o1 | 1 | 10 | 0 | / | 0
Cc1ccc(S(=O)(=O)CC2CSc3nc4ccccc4n32)cc1 (configuration not stated) | -21 | 14 | 0 | -0.42 | 88*
NC(=O)SCC(=O)Nc1ccc(Cl)cc1 | -1 | 41 | 0 | 0.8 | 4
Cc1cccc(/C=N/NC(=O)c2c(-c3ccccc3)noc2C)c1O | 54* | -20 | 0 | / | -20
SMILES | Cardio protect | PHOSPHO1 inh | Efflux pump mplx | KCC2 mod | Calb FLC
Cc1sc2nc(C(C)C)nc(SCC(=O)N3c4ccccc4CC3C)c2c1C (configuration not stated) | -5 | -10 | 0 | 65* | 0
Cc1c(N2C(=O)/C(=C/c3cccc4ccccc34)SC2=S)c(=O)n(-c2ccccc2)n1C | 7 | / | 0 | -6.8* | 8
O=c1c2ccccc2nc(/C=C/c2ccc([N+](=O)[O-])o2)n1CCCO | 4 | -14 | 0 | / | 108*
Cc1cc(NS(C)(=O)=O)c(=O)n(Cc2cccc(C(F)(F)F)c2)c1 | 3 | / | / | / | /
Cc1ccc2nc(C(C)(C)C)c(Cc3ccsc3)n2c1 | 2 | / | / | / | /
O=C(CN1c2cccc3cccc(c23)S1(=O)=O)N1CCCCC1 | -3 | / | 0 | / | /
CCOC(=O)CSc1nc2sc3c(c2c(=O)[nH]1)CC(C)(CC)OC3 (configuration not stated) | 10 | 81* | 0 | / | -2
Cn1c(CN2CCN(C(=O)c3ccco3)CC2)nc2cc([N+](=O)[O-])ccc21 | 2 | 66* | 0 | / | /
Cc1ccc(Cn2nnc3c(=O)[nH]c(C4CCN(S(=O)(=O)c5ccc(S(=O)(=O)NC6CC6)cc5)CC4)nc32)cc1 | 2 | 35 | 0 | / | -3
O=c1c2ccccc2[nH]c(=S)n1Cc1cccnc1 | 13 | 47 | 0 | 1.7 | 1
O=[N+]([O-])c1ccc(Cl)c(S(=O)(=O)Nc2ccc(-c3ccc(N4CCOCC4)nn3)cc2)c1 | -4 | / | 0 | / | 16
COc1cccc(/C=N/n2c(-c3cccs3)n[nH]c2=S)c1 | -6 | 44 | 0 | 24* | ?
Cc1ccc2sc(NNC(=O)c3cc(=O)c4ccccc4o3)nc2c1C | 56* | 36 | 0 | -3.3* | -9
CCOc1ccc(-c2[nH]ncc2-c2ccc(OC)c(OC)c2)c(O)c1 | -7 | 3 | 0 | -0.84 | /
Cc1cccc(NC(=O)NNC(=O)c2cc3ccccc3cc2O)c1C | -1 | -24 | 0 | -1.8 | 65*
Cc1ccccc1OCc1nc2ccc(S(=O)(=O)N3CCOCC3)cc2[nH]1 | -3 | 98* | 0 | / | 7
FC(F)(F)c1cccc(NC(=S)NNC(=S)NCc2ccccc2)c1 | -20 | 104* | 0 | 1.7 | 4
CCn1c(CCCCc2n[nH]c(=S)n2CC)n[nH]c1=S | 4 | 42 | 0 | -0.1 | -6
O=C(Nc1nnc(COc2ccc(Cl)cc2)s1)c1cccs1 | -16 | 80* | 0 | -0.0047 | -2
Cc1ccc(-n2c(=O)[nH]c3c(C(N)=O)nc(C(C)C)nc32)cc1 | -5 | 11 | 0 | / | 11
CN1CCN(C(c2ccc(C(F)(F)F)cc2)c2cc(Cl)c3cccnc3c2O)CC1 (configuration not stated) | / | -104 | 0 | / | 100*
Cc1ccc(Nc2nc3c(s2)CCC3)c(C)c1 | -5 | -8 | 0 | -0.8 | -7
CCOC(=O)CC1(NC(=O)C2CCC(=O)N(Cc3ccccc3OC)C2)CCCCC1 (configuration not stated) | 2 | 66* | 0 | / | -48
